Source: PubChem BioAssay
SW480 rereplic: A quantitative high throughput screen for small molecules that induce DNA re-replication in SW480 colon adenocarcinoma cells | SW480 DNA re-replication, Hoechst DNA content imaging, 48 h | Potency, µM (doses to about 46.1 µM), for inactives: at the top dose re-replication activation, actives largely listed as activators | 340,000 compounds, 1.8% hits; note: % of control where 0% means no effect; nearly all actives have a fitted effect of over 55% in size
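First, 250 cells per well were seeded. Next, compound or vehicle (23 nL) was pinned in, plates sat 48 hr at 37 C. Finally Hoechst was added for 40 min before fluorescence scanning.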
RORg inh: qHTS for inhibitors of ROR gamma transcriptional activity; AID 2551, 2010; Drosophila S2 Gal4-RORgamma UAS-luciferase reporter, 20 h; Potency, µM (highest dose often 53.6 µM), for the others: at the top dose activity change, negative = inhibition, usual class: inhibitors; Nuclear receptor ROR-gamma (Mus musculus), P51450; 310,000 compounds, 5.4% hits; note: % is set by controls: 0 for no effect and ±100 for the full control effect; nearly all actives have a fitted effect of over 60% in size
Target sequence (P51450 whole entry, looked up, the tested form may be a part): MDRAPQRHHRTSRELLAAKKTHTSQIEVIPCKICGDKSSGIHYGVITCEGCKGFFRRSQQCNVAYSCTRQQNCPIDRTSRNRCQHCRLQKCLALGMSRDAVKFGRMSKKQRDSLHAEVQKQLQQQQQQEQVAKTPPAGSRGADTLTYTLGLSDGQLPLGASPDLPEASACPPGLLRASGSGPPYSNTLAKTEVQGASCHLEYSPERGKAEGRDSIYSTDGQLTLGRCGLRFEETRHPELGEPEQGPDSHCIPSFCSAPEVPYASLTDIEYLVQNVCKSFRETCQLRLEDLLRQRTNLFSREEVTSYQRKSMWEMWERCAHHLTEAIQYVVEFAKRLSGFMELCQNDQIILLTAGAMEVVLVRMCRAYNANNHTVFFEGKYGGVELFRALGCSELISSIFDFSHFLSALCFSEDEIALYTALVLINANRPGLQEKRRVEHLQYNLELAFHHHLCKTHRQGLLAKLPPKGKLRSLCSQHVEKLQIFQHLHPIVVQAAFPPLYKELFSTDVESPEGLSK
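Compounds are pin-transferred onto Drosophila Schneider cells expressing a copper-inducible Gal4–ROR gamma transactivation domain fusion. After 1 hr, copper sulfate is added to 700 uM final; luciferase is read 20 hr later.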
ELG1 repair inh: qHTS screen for small molecules that inhibit ELG1-dependent DNA repair in human embryonic kidney (HEK293T) cells expressing luciferase-tagged ELG1; HEK293T ELG1-luciferase reporter, luminescence, 16 h; DNA damage induced by 5-fluorouridine; 330,000 compounds, 2.3% hits; Potency, µM (doses to about 46.1 µM), for inactives: at the highest dose activity change, negative = inhibition, usual class: inhibitors; note: % is set by controls: 0 for no effect and ±100 for the full control effect; nearly all actives have a fitted effect of over 55% in size
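In this reporter screen, reduction of luminescence relative to DMSO vehicle indicated activity. Compounds and 5-fluorouridine were added together to 2,000 cells per well, incubated for 16 hr at 37 °C, then developed with ONE-Glo.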
MCF10A rereplic: A quantitative high throughput screen for small molecules that induce DNA re-replication in MCF 10a normal breast cells. MCF 10A DNA re-replication, Hoechst nuclear intensity, 48 h. Potency, µM (series often up to 46.1 µM), inactives show top-dose activity, positive = re-replication, hits mostly activators. 350,000 compounds, 2.9% hits. AID 624296, 2012; note: % of control where 0% means no effect; nearly all actives have a fitted effect of over 50% in size
VP16 counter: VP16 counterscreen qHTS for inhibitors of ROR gamma transcriptional activity; Drosophila S2 Gal4-VP16 UAS-luciferase, luminescence, 20 h; Potency, µM (highest dose often 53.6 µM), for the others: at the highest dose activity, negative = inhibition, usual class: inhibitors; 310,000 compounds, 3.5% hits; AID 2546, 2010;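 note: Gal4-VP16 expression switched on by copper sulfate through the metallothionein promoter; % is set by controls: 0 for no effect and ±100 for the full control effect; nearly all actives have a fitted effect of over 50% in size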
Numbers without * were called inactive; ? = inconclusive; . = no result shown; [ ] = another dose, or the depositor's remark. Shown are actives, neighbours in structure and some others; about 10% of the full set was active somewhere. Calls come from the whole dose curve; as a rule, active = well fitted curve in the direction sought with a large enough effect; inconclusive = small, poorly fitted or top-dose-only effect, or another doubt; inactive = no such curve, though single readings can be large; an effect the other way counts as inactive or inconclusive. Potency is the fitted concentration of half-maximal effect.

SMILES	SW480 rereplic	RORg inh	ELG1 repair inh	MCF10A rereplic	VP16 counter
CC(=O)Nc1ccc(Nc2nc(-c3sc(NC(C)=O)nc3C)cs2)cc1	4.7%	?	23.1µM*	?	-17.2%
CCN(CC)C(=O)Cn1cnc2sc(C(=O)NCCCN3CCOCC3)c(C)c2c1=O	-2.9%	-21.8%	3.5%	-4.9%	1.2%
O=C(CCC(=O)OCC(=O)c1ccc([N+](=O)[O-])cc1)NC1CCCCC1	?	-1.3%	-0.7%	-68.0%	-23.6%
CC1CCCCN1C(=O)CNCC1CCCO1 (centres undefined)	-1.3%	16.2%	-14.2%	-1.9%	-0.4%
COc1ccc(NS(=O)(=O)c2cc(NC(=O)[C@@H](NC(=O)c3ccccc3)C(C)C)ccc2C)cc1	?	?	?	18.4µM*	-20.4%
Cc1ccc(S(=O)(=O)N2CCN(C(=O)COC(=O)COc3ccc(Cl)cc3)CC2)c(C)c1	6.6%	.	.	3.6%	.
CN(Cc1ccccc1)C(=O)c1ccc(NC(=O)Cc2cccc(NC(=O)C3CCN(C(=O)C4CCCC4)CC3)c2)cc1	-8.1%	.	10.3µM*	-5.5%	.
Cc1ccc(SCCC(=O)N/N=C/c2ccccc2O)cc1	?	0.631µM*	-11.3%	2.8%	0.631µM*
CCCCC(=O)Nc1ccc(NC(=O)c2cc(OC)c(OC)c(OC)c2)cn1	-4.4%	7.5%	-5.1%	2.3%	-7.6%
CNC(=S)N(CCc1c(C)[nH]c2ccc(Cl)cc12)Cc1cc(OC)c(OC)c(OC)c1	25.9µM*	-13.7%	?	?	1.6%
CN(C)c1ccc2c(c1[N+](=O)[O-])Cc1ccccc1-2	-2.2%	.	.	1.5%	.
O=C(Nc1ccncc1)c1ccc(Br)cc1	-2.2%	27.1%	-1.2%	7.9%	3.2%
CCCn1c(N)c(C(=O)CSc2nc(C)cs2)c(=O)n(C)c1=O	-2.9%[9.22 µM]	?	?	?	-3.2%
COC(=O)c1ccc(NC(=O)C2CCCN2C(=O)OCc2ccccc2)cc1 (centres undefined)	10.1%	-16.9%	1.1%	-0.5%	0.1%
Cc1c(Cl)cccc1NC(=S)NCC(c1cccnc1)N(C)C (centres undefined)	-2.6%	-35.2%	4.3%	0.3%	2.8%
COc1ccc(CCNC(=O)c2cccnc2)cc1	?	5.5%	8.3%	16.4µM*	-3.0%
COCCCn1c(C(=O)NC2CCCCC2C)cc2c(=O)n3cccc(C)c3nc21 (centres undefined)	-8.2%	3.1%	13µM*	?	-0.5%
CC1CC(C)CN(C(=O)CN2C(=O)NC3(CCCCCC3)C2=O)C1 (centres undefined)	-7.1%	.	12.9%	-0.8%	.
CCn1nc(NC(=O)COC)c2cc3cc(C)ccc3nc21	23.1µM*	18.0%	?	1.8%	5.8%
CN=C1N[C@H](c2ccccc2)N(c2ccccc2)S1	.	10µM*	.	.	28.2µM*
C[C@H](CO)N1C[C@H](C)[C@@H](CN(C)S(=O)(=O)c2ccc(F)cc2)Oc2ccc(NC(=O)Nc3ccc4c(c3)OCO4)cc2C1=O	-7.3%	.	?	?	.
CS(=O)(=O)NCc1nnc(SCc2ccc(C(F)(F)F)cc2)o1	-2.3%	43.0%	7.5%	-2.5%	4.7%
CN(C)S(=O)(=O)c1cccc(NC(=O)CSc2cccc3cccnc23)c1	?	10µM*	15.5%	?	?
C=CC[C@@H](CC(=O)N[C@@H](CO)Cc1ccccc1)C(=O)NC[C@@H](OC(=O)[C@@H](CC=C)CC(=O)OC(C)(C)C)c1ccccc1	?	.	0.3%	?	.
CCCc1nn2c(=O)cc(CSCC(=O)Nc3ccccc3OC)nc2s1	0.9%	4.8%	4.5%	3.1%	-2.4%
SMILES	SW480 rereplic	RORg inh	ELG1 repair inh	MCF10A rereplic	VP16 counter
Cc1ccc2nc(SCC(=O)OCc3ccccc3)nc(=O)n2c1	22.4%	.	?	6.3%	.
Oc1ccc(C[C@H]2CNC(=S)N2CC2CCCN2C[C@H](Cc2ccc(O)cc2)N2C[C@H](Cc3ccc(O)cc3)N(CC3CCCCCC3)C2=S)cc1 (some centres undefined)	?	.	.	10.3µM*	.
O=C(c1ccccc1)c1cc(Cl)ccc1N1C(=O)C=CC1=O	18.4µM*	?	?	?	15.8µM*
C[C@H](CO)N1C[C@H](C)[C@@H](CN(C)S(=O)(=O)c2ccccc2)Oc2ccc(NC(=O)C3CC3)cc2C1=O	7.7%	.	18.3µM*	-20.6%	.
COc1ccccc1NC(=S)N(CCc1ccc(OC)c(OC)c1)Cc1ccccn1	11.1%	11.2µM*	-28.0%	-1.1%	17.3%[10 µM]
CCC1CCCCN1CC(=O)Nc1cc(C)nn1-c1nc(C)cc(C)n1 (centres undefined)	?	0.398µM*	?	-5.2%	1.26µM*
COc1cccc(N2CCN(C(=S)Nc3ccc(C)cc3C)CC2)c1	2.6%	5.62µM*	0.5%	11.6%	-16.6%
Cc1cccc(C(=O)NC(=S)NCc2ccccc2)c1	-7.5%	.	.	13.8%	.
Oc1ccc(COCc2ccccc2)c2cccnc12	3.26µM*	0.562µM*	?	?	?
C1COCCNCCOCCOCCOCCN1	10.3µM*	-5.0%	0.7%	-6.0%	-8.0%
NC(=O)C1CCN(C(=O)c2ccc(Oc3ccccc3)cc2)CC1	-17.6%	?	6.0%	-2.8%	22.7%
O=C(NCc1ccc2c(c1)OCO2)c1cccc2c1C(=O)N(C1CCCCC1)C2	0.8%	-20.6%	6.4%	1.5%	3.2%
Cc1sc2nc(C3CC3)nc(N3CCN(C(=O)c4ccc(F)cc4)CC3)c2c1C	?	12.2%	?	?	-1.6%
O=C(CC1S/C(=N/N=C/c2ccco2)NC1=O)Nc1cccc(Cl)c1Cl (centres undefined)	0.1%	20µM*	8.8%	0.0%	?
CCOc1ccc(CC(=O)NNC(=S)NC)cc1	-55.7%	-37.4%	0.0%	1.3µM*	-0.8%
COc1ccc(CCN(C)Cc2ccc(C(=O)Nc3ccccc3)cc2)cc1OC	?	0.2%	7.3µM*	?	-2.3%
COc1cc(-c2cc(C(=O)Nc3ccc(S(N)(=O)=O)cc3)c3ccccc3n2)cc(OC)c1OC	8.7%	35.9%	?	?	9.5%
Cc1csc(NC(=O)c2cccn2C)n1	-2.9%	-14.6%	?	?	-19.3%
COCc1nnc(NC(=O)c2ccc(S(=O)(=O)N3CCCc4ccccc43)cc2)o1	?	0.631µM*	16.4µM*	16.4µM*	3.55µM*
CCN(CC(=O)Nc1ccc(NC(C)=O)cc1)C(=O)c1cc2c(s1)CCCC2	?	.	?	11.5%	.
O=C(Cc1ccccc1)N/N=C/c1ccccc1Cl	-2.5%	?	?	0.0%	-2.7%
O=C(CCCSc1ccccc1)Nc1nc(-c2ccccn2)cs1	-5.3%	10µM*	?	-10.0%	?
CC[C@@]1(c2ccccc2)NC(=O)NC1=O	.	-7.6%	.	.	1.7%
COc1ccc(NC(=S)NCc2ccc(F)cc2)cc1	0.7%	7.94µM*	26.6%	1.1%	?
COc1cccc(-c2cc(C(=O)Nc3ccc4c(c3)OCO4)no2)c1	2.1%	-12.9%	?	12.0%	0.1%
Cc1cccc(OCc2nnc(SCC(=O)O)n2-c2ccccc2)c1	-1.3%	-20.8%	-0.8%	4.5%	-9.4%
CCOC(=O)c1c(NC(=O)CSc2nc3ccccc3c(=O)n2-c2ccccc2)sc(C(C)=O)c1C	-19.4%	0.5%	?	-4.4%	12.0%
